Bioassay records from PubChem BioAssay.
PHOSPHO1 inh: PubChem AID 1565 | Phosphoethanolamine/phosphocholine phosphatase (Homo sapiens), Q8TCT1 | recombinant PHOSPHO1, absorbance phosphatase assay | inhibition, % at 13.3 µM | 290,000 tested, 1.1% active; in the data active = inhibition above about 60%
TPT1 inhibitor: Candida albicans TPT1 enzyme inhibitors, primary screen, biochemical, fluorescence polarization. tRNA 2'-phosphotransferase TPT1 (Candida albicans SC5314). recombinant caTPT1, FP RNA substrate dephosphorylation. inhibition, % at 5 µM. 300,000 tested, 0.81% active. AID 1962, 2009;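 active = inhibition above the mean of all tested compounds plus 3 SD, set per screening campaign, cut at about 24% in these data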
Rtt109 HAT inh: inhibitors of C. albicans Rtt109/Vps75 HAT, primary screen, biochemical, ThioGlo CoA-SH fluorescence, plate reader | 330,000 tested, 0.16% active | inhibition, % at 34.9 µM | AID 540336, 2011 | purified Rtt109/Vps75, 4 h | Histone acetyltransferase RTT109 (Candida albicans (strain SC5314 / ATCC MYA-2876)), …;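 active = inhibition of at least 50% in every replicate; inconclusive = best replicate reaches 50% inhibition but some replicates fall short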
Target sequence (Q5AAJ8 whole entry, looked up): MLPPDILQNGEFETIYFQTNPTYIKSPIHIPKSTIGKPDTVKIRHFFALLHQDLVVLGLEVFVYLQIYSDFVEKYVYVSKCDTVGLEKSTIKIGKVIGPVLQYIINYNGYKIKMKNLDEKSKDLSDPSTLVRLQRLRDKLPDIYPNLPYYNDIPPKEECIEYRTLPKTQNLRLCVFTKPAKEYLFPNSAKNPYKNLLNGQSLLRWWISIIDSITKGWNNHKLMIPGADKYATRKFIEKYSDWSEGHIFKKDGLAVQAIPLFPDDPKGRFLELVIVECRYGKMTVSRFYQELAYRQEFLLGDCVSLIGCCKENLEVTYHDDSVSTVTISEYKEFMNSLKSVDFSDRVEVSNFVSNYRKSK
SKKanGAS inh: S. pyogenes SKKanGAS growth inhibitors in kanamycin, primary screen, streptokinase expression inhibitor project, SKKanGAS strain, BacTiter-Glo luminescence; 6 h; inhibition, % at 7.5 µM; 300,000 tested, 1.3% active;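 active = mean replicate score, as percent of positive control median, at least 50; inconclusive = mean below 50 but one replicate at or above 50; inactive = mean and every replicate below 50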;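 note: strain carries kanamycin resistance gene driven by streptokinase promoter and grows in 40 µg/ml kanamycin; loss of luminescence reflects streptokinase promoter inhibition or plain growth inhibition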
WT yeast gro inh: growth inhibition of WT strain, primary screen, mitochondrial fusion inhibitor project, WT and mutant strains, chemical genetic; mitochondrial fusion phenotypic screen; inhibition, % at 10 µM; 190,000 tested, 2.1% active; in the data active = inhibition above about 58%; tested in S. cerevisiae
Platelet DG rel: inhibitors of platelet dense granule secretion, primary screen, cell-based, MLPCN, human platelets. AID 1663, 2009. human platelet-rich plasma, SFLLRN dense granule ATP release, luminescence. inhibition, %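 (compounds screened at 7.5 µM in platelet-rich plasma)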. 300,000 tested, 0.22% active;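 active = mean replicate score, as percent of positive control, at or above 50; inconclusive = mean below 50 but at least one replicate at or above 50; inactive = mean and every replicate below 50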
TPT1 inh confirm: Candida albicans TPT1 inhibitors, confirmation, biochemical, fluorescence polarization, triplicate; 2,400 tested, 74% active; AID 2149, 2009; inhibition, % at 5 µM; shares compounds with TPT1 inhibitor; recombinant caTPT1, RNase T1 coupled;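 active = inhibition above the primary screen limit, the mean inhibition of all tested compounds plus 3 SD, cut at about 25% in these data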
RNase T1 inh: RNase T1 inhibitors, counter-screen for TPT1 inhibitor project, biochemical, fluorescence polarization; inhibition, % at 5 µM; 2,400 tested, 83% active; RNase T1 cleavage, 1536-well; shares compounds with TPT1 inhibitor;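 active = inhibition above the solvent-only control well mean plus 3 SD, limit set per screening run, cut at about 23% in these data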;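 note: inhibitors block cleavage so intact labeled substrate keeps polarization high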
Target sequence (P00651 whole entry, looked up): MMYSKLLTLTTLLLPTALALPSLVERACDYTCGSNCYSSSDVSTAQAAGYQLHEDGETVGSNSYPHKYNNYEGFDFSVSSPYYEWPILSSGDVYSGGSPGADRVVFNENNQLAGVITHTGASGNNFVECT
Each line names hits and unclear results; the compound was inactive in the other large screens (follow-up assays come after a bar, where shown). In the library only some 3.9% were active in any assay of this set; here they are far more common.

NS(=O)(=O)c1ccc(N2N=C(c3ccccc3)CC2c2cccc(Br)c2)cc1 (centres undefined)	none (no result: PHOSPHO1 inh, TPT1 inhibitor, SKKanGAS inh, WT yeast gro inh, Platelet DG rel)
CCCc1nc2ccc([N+](=O)[O-])cc2[nH]1	TPT1 inhibitor 29 | TPT1 inh confirm inactive | RNase T1 inh inactive
COc1cc(OC)c(OC)cc1/C=C1\Oc2cc(OS(C)(=O)=O)ccc2C1=O	TPT1 inhibitor 75.0 (no result: WT yeast gro inh) | TPT1 inh confirm 71.5 | RNase T1 inh 77.7
CCn1cc(CN2CCc3c([nH]c4ccccc34)C2c2cccc(OC)c2)c(C)n1 (centres undefined)	none
Clc1ccc(NC2(c3nnnn3C3CCCCC3)CCCCC2)cc1	none
CCOc1ccc(Br)cc1S(=O)(=O)Nc1nc(CN2CCOCC2)nc2sc(C)c(C)c12	TPT1 inhibitor 31 | TPT1 inh confirm 27 | RNase T1 inh 35
Cc1oc(C)c2c(=O)ccc3c(c12)OC(N)=C(C#N)C3c1ccccc1Cl (centres undefined)	TPT1 inhibitor 29 (no result: Platelet DG rel) | TPT1 inh confirm 48 | RNase T1 inh 56
CCN(CC)S(=O)(=O)c1ccc(C(=O)/C=C/c2ccc(-c3ccc([N+](=O)[O-])cc3)o2)cc1	TPT1 inhibitor 30 (no result: WT yeast gro inh) | TPT1 inh confirm 49 | RNase T1 inh 53
Nc1ccc(C23CC4CC(CC(CO)(C4)C2)C3)cc1	none
COC(=O)c1cn(C(=O)c2ccccc2Cl)c2ccccc12	none (no result: Rtt109 HAT inh)
O=[N+]([O-])c1ccc(-c2nn(-c3ccccc3)cc2/C=N/n2c(-c3ccncc3)n[nH]c2=S)cc1	none (no result: WT yeast gro inh)
O=C(COc1ccccc1)Nc1nccs1	none
O=C(CCCNC(=O)c1ccc(Cl)cc1)Nc1nccs1	none (no result: PHOSPHO1 inh, TPT1 inhibitor, SKKanGAS inh, WT yeast gro inh, Platelet DG rel)
CCCCN(C(=O)C1CSC2(C)CCC(=O)N12)c1c(N)n(CC(C)C)c(=O)[nH]c1=O (centres undefined)	none (no result: PHOSPHO1 inh, TPT1 inhibitor, SKKanGAS inh, WT yeast gro inh, Platelet DG rel)
CCNC(=S)NNC(=O)CC(C)C	none
CCOc1ccc(S(=O)(=O)N2CCN(C(=O)C3CC3C)CC2)cc1 (centres undefined)	none (no result: PHOSPHO1 inh, TPT1 inhibitor, SKKanGAS inh, WT yeast gro inh, Platelet DG rel)
O=C(N/N=C/c1c(O)ccc2ccccc12)c1ccc(Br)o1	TPT1 inhibitor 39, SKKanGAS inh 106 (no result: WT yeast gro inh) | TPT1 inh confirm 51 | RNase T1 inh 56
CCN(CC)S(=O)(=O)c1ccc(N2CCN(C)CC2)c(NC(=O)c2cc(=O)c3ccccc3o2)c1	none (no result: WT yeast gro inh)
CSCc1nc2sc(C(=O)Nc3nc(C)cs3)c(C)c2c(=O)[nH]1	TPT1 inhibitor 32.5 | TPT1 inh confirm 39.0 | RNase T1 inh 51.4
O=C(O)c1ccc(N2CCCCCC2)c(N2C(=O)c3ccccc3C2=O)c1	none
CCN(CC(=O)NCC(=O)Nc1ccc(Br)cc1C)Cc1ccccc1	none (no result: PHOSPHO1 inh, WT yeast gro inh)
O=Cc1sc(Nc2ccccc2)nc1Cl	TPT1 inhibitor 76 | TPT1 inh confirm 74 | RNase T1 inh 86
CCOc1ccc(S(=O)(=O)N(CC(=O)N/N=C/c2ccc(-c3ccc([N+](=O)[O-])cc3)o2)c2ccccc2)cc1	TPT1 inhibitor 39 | TPT1 inh confirm 39 | RNase T1 inh 52
COc1ccc(OC)c(N(CC(=O)NC2CCCC2)S(=O)(=O)c2ccc(OC)c(OC)c2)c1	none (no result: WT yeast gro inh)
CS(=O)(=O)N1CC2CCCN2c2cc(C(F)(F)F)ccc21 (centres undefined)	TPT1 inhibitor 28 | TPT1 inh confirm inactive | RNase T1 inh inactive
CCC(C)n1c(-c2ccco2)nc2nc3ccccc3nc21 (centres undefined)	TPT1 inhibitor 26.7 (no result: Rtt109 HAT inh) | TPT1 inh confirm inactive | RNase T1 inh inactive
CCOC(=O)N1CCN(c2cc(=O)n(-c3cccc(C)c3)c(=O)[nH]2)CC1	TPT1 inhibitor 110 | TPT1 inh confirm inactive | RNase T1 inh inactive
CCN1C(=O)/C(=C/c2ccc(N3CCCC3)cc2)NC1=S	TPT1 inhibitor 150 | TPT1 inh confirm 154 | RNase T1 inh 142
COc1ccccc1N1C(=N)S/C(=C\c2ccc(-c3ccccc3C(=O)O)o2)C1=O	TPT1 inhibitor 57 | TPT1 inh confirm 76 | RNase T1 inh 87
